Measurements published in PubChem BioAssay AID1117359 (Southern Research Institute, 2015).
The whole screen tested about 1,500 compounds, of which about 460 (31%) were called active. The list is a sample of the results. Entries with a potency or affinity are not part of this list. Unmarked numbers belong to inactive results.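 How the source made its calls: active means viability at or below 80% at any tested concentration, marking the compound as toxic; inactive means the rest.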

Assay: viability loss in THP-1 monocytes – THP-1 cells, cytotoxicity control for Vif-APOBEC3G degradation inhibitor project, dose response (AID 1117359)
Details: THP-1 viability, CellTiter-Glo luminescence, 72 h; series mostly up to 40 µM; viability: at the top concentration

Row | SMILES | viability [%] | outcome
1 | CCOC(=O)C1(C)NC(c2ccco2)C2C(=O)N(CC)C(=O)C21 (configuration not stated) | 110 | –
2 | O=C1CC(c2ccco2)CC(O)=C1C=NCC1CCNCC1 (configuration not stated) | 84 | –
3 | Cc1cccc(/C=C(\C(=O)O)c2ccc(S(=O)(=O)N3CCCC3)s2)c1 | 85.2 | –
4 | O=C(C1CCN(S(=O)(=O)N2CCC3(CC2)OCCO3)CC1)N1CCOCC1 | 94.2 | –
5 | COc1ccccc1NCCC(=O)OCC(=O)NCc1ccco1 | 108 | –
6 | CCOC(=O)c1ccc(NC(=O)CSCc2ccco2)cc1 | 98.2 | –
7 | Cc1ccc(NC(=O)CNC(=O)COc2ccccc2)nc1 | 103 | –
8 | COc1cccc(C(=O)N2CCN(Cc3nc(CC4CC4)no3)CC2)c1 | 102 | –
9 | CCCCC(O)(CCCC)C(=O)N/N=C(\C)c1ccc(Cl)cc1 | 95.1 | –
10 | NC(=O)c1ccc(N2CCN(c3ccc(O)cc3)CC2)c([N+](=O)[O-])c1 | 92 | –
11 | CCC(=O)Nc1ccc(S(=O)(=O)NC[C@H]2O[C@@H](n3cc(C)c(=O)[nH]c3=O)C[C@@H]2O)cc1 | 92.5 | –
12 | C=C(C)C1CC=C(C)/C(=N\NC(=O)CCC(=O)Nc2ccc(C)c(C)c2)C1 (configuration not stated) | 87.5 | –
13 | c1coc(CNc2nc(-c3cccs3)cs2)c1 | 91.9 | –
14 | O=C(Nc1cc(Cl)cc(Cl)c1)c1coc(=O)c(Br)c1 | 105 | –
15 | C[c-]1[c-](C)[c-](C)[c-](C)[c-]1C.[Fe].c1cc2nccc(N3CCCC3)[c-]2c1 (configuration not stated) | 83.7 | –
16 | CCn1c(SC(C)C)nnc1-c1cc(-c2ccccc2)sc1N | 92.6 | –
17 | COc1ccc(C(=O)O)cc1S(=O)(=O)N1CCCc2ccccc21 | 84.4 | –
18 | COCCn1c(SCC(=O)Nc2ccccc2F)nc2c([nH]c3ccccc32)c1=O | 102 | –
19 | CC1=C(C#N)C(=O)N(C2CCS(=O)(=O)C2)C(=O)/C1=C\c1ccc(C)o1 (configuration not stated) | 101 | –
20 | S=c1[nH]nc(COc2ccc(Cl)cc2)n1Cc1ccccc1 | 83.4 | –
21 | CCCC(=O)NC(C)C(c1cccs1)N1CCN(C)CC1 (configuration not stated) | 117 | –
22 | CCOc1ccccc1N1C(=O)CC(Nc2ccc(N3CCOCC3)cc2)C1=O (configuration not stated) | 91.4 | –

Row | SMILES | viability [%] | outcome
23 | CN(C(=O)COc1ncnc2sccc12)c1ccccc1 | 107 | –
24 | O=C(C1CCC(CNc2c(N3CCCCC3)c(=O)c2=O)CC1)N1CCN(C2CCCCC2)CC1 (configuration not stated) | 105 | –
25 | CC(=O)N1CCN(c2ccc(NCc3ccccc3)cc2)CC1 | 90 | –
26 | Cc1sc2nc(C)n(/N=C/c3ccccc3O)c(=O)c2c1C | 105 | –
27 | COc1cc2c(cc1N)-c1ccc(N)cc1C2 | 84 | –
28 | C=C(C)C(=O)Nc1cccc(C2=NOC3(C2)C[C@@H](C(N)=O)N(C(=O)c2cc([N+](=O)[O-])cc([N+](=O)[O-])c2)C3)c1 (some centres not stated) | 91.8 | –
29 | O=C(O)c1cc(Nc2cc(Cl)c3nonc3c2[N+](=O)[O-])ccc1O | 107 | –
30 | Cc1ccc(S(=O)(=O)Cn2nnnc2C(CC(C)C)N2CCN(C)CC2)cc1 (configuration not stated) | 81.4 | –
31 | Cc1cc(C)cc(NCCC#N)c1 | 88.6 | –
32 | CCOC(=O)C1=C(O)/C(=C\c2ccc(CNC(=O)C(=O)Nc3ccccc3)o2)N=C1C | 80.2 | –
33 | CCCOC(=O)Nc1sc2c(c1C(=O)OCC)CCC2 | 82.4 | –
34 | Cc1c(C(=O)O)cccc1-n1c(C)cc(/C=N/Nc2ccc([N+](=O)[O-])cn2)c1C | 110 | –
35 | CCOC(=O)CSc1nncc2ccc(OC)c(OC)c12 | 98.2 | –
36 | CC(NC(=O)Nc1ccc(O)cc1)(C(F)(F)F)C(F)(F)F | 99.2 | –
37 | N#Cc1c(-c2ccccc2)nc2n1CCS2 | 82.6 | –
38 | Nc1ccc(-c2nc3cc(N)ccc3n2CCO)cc1 | 104 | –
39 | CC(=O)Nc1ccc(C(=O)Nc2cccc(-c3cnc4ccccc4n3)c2)cc1 | 81.6 | –
40 | CC1=CC(C)(C)n2c(O)c(N=NC(N)=S)c3c(C)c(C)cc1c32 | 91.2 | –
41 | COC(=O)CCC(=O)OC1(C)C(=O)C2=CN(CCCOC(C)C)C(c3ccc(OC)cc3)=CC2=C(Br)C1=O (configuration not stated) | 96.9 | –
42 | O=C(O)C1Nc2ccc(Br)cc2C2C=CCC12 (configuration not stated) | 109 | –
43 | C/C(=N\Nc1ccc2nncn2n1)c1ccc(Br)s1 | 92.1 | –
44 | CC(=O)Nc1ccc(/C=N/Nc2ccc(C(=O)c3c(C)cc4ccccn34)cc2[N+](=O)[O-])cc1 | 102 | –

Row | SMILES | viability [%] | outcome
45 | O=C1CC(Nc2ccc(N3CCOCC3)cc2)C(=O)N1c1cccc(C(F)(F)F)c1 (configuration not stated) | 101 | –
46 | O=C(O)c1ccc(-n2cccc2/C=N\NC(=O)c2cc3cc(Br)ccc3o2)cc1 | 102 | –
47 | CCOC(=O)C1CCN(C(=O)Nc2ccc3nc(-c4ccco4)c(-c4ccco4)nc3c2)CC1 | – | inactive
48 | O=C(O)Cn1c(=O)c2c(c3ccccc31)CCC2 | 81.8 | –
49 | O=C(O)c1cccc(-n2cccc2/C=C/[N+](=O)[O-])c1 | 107 | –
50 | Cc1cccc(NC(=S)NC(=O)/C=C/c2ccco2)c1 | 94.8 | –
51 | CC(=O)c1ccc(S(=O)(=O)Nc2cccc(-c3ccc(N4CCOCC4)nn3)c2)cc1 | 81.9 | –
52 | CCCCOC(=O)CCCN1C(=O)/C(=C2\SC(=S)N(CCCC(=O)OCCCC)C2=O)SC1=S | 91.9 | –
53 | Nc1ncnc2c1cnn2C1CCCCC1 | 96.9 | –
54 | Cc1ccc(Nc2ccc(N)cc2S(=O)(=O)O)cc1 | – | inactive
55 | CCOCCCNC(=O)C1CCN(S(=O)(=O)CC)CC1 | 111 | –
56 | CCOC(=O)N1CCC(NC(=O)c2ccc(OC)c(CN3CC(=O)N4CCCC4C3=O)c2)CC1 (configuration not stated) | 114 | –
57 | C=CCN1C(=O)/C(=C\c2ccco2)C(C(=O)OC)=C1C | 104 | –
58 | O=C(O)c1ccc(S(=O)(=O)c2ccc([N+](=O)[O-])cc2[N+](=O)[O-])cc1 | 97.5 | –
59 | O=[N+]([O-])c1ccccc1S(=O)(=O)NC1CCCC1 | 104 | –
60 | CCNC(=O)C1CC(=O)N(Cc2ccc(F)cc2)C(=Nc2ccc(OC)cc2)S1 (configuration not stated) | 87.7 | –
61 | CCOC(=O)C1CC(CN2C(=O)c3ccccc3C2=O)OC1=O (configuration not stated) | 93.9 | –
62 | CC1CCCCC1NC(=S)Nc1cccc(S(=O)(=O)N(C)C)c1 (configuration not stated) | 100 | –
63 | O=C1N(Cc2cccnc2)C[C@@H]2C[C@@H](c3ccc4nsnc4c3)N3CCC[C@@]123 | 103 | –
64 | Cc1cc(NC(=O)Cc2cccs2)no1 | 93.5 | –
65 | CN1CCN(NC(=O)c2ccc(S(=O)(=O)N3CC4(C)CC3CC(C)(C)C4)cc2)CC1 (configuration not stated) | 84.6 | –
66 | CCC(C)n1c(-c2cccc(S(=O)(=O)N3CCOCC3)c2)n[nH]c1=S (configuration not stated) | 84.1 | –

Row | SMILES | viability [%] | outcome
67 | Cc1cc(NC(=O)Cn2cnc3c(nnn3-c3cccc(F)c3)c2=O)no1 | 108 | –
68 | COc1ccccc1NS(=O)(=O)c1cc(C(=O)NCCN2CCOCC2)ccc1Cl | 84.2 | –
69 | Oc1c(CN2CCOCC2)cc(CN2CCOCC2)c(O)c1O | 94 | –
70 | CCOc1ccc(-n2c(SCC(N)=O)nnc2-c2cccnc2)cc1 | 99.5 | –
71 | CN(Cc1cccs1)C(=O)Cn1cnc2ccccc2c1=O | 84.5 | –
72 | O=C(NCCc1ccccc1)c1ccc2nc(-c3ccco3)c(-c3ccco3)nc2c1 | 86.9 | –
73 | O=C1CC(NCc2ccco2)C(=O)N1CCc1ccccc1 (configuration not stated) | 113 | –
74 | Cc1c(F)cccc1NC(=O)CCCCCC1NC(=O)NC1C (configuration not stated) | 89.3 | –
75 | CCN1C[C@@H]2[C@@H]3C(=O)N(Cc4ccccc4)C(=O)[C@@H]3[C@](C)(C(=O)OC)N2C1=NC1CCCCC1 | 99.2 | –
76 | CO[C@H]1C=CO[C@@]2(C)Oc3c(C)c(O)c4c(O)c(c(C=NN5CCN(C)CC5)c(O)c4c3C2=O)NC(=O)C(C)=CC=C[C@H](C)[C@H](O)[C@@H](C)[C@@H](O)[C@@H](C)[C@H](OC(C)=O)[C@@H]1C | 86.4 | –
77 | CSc1ccc(CN(C)CC(=O)NC(=O)NCCC2=CCCCC2)cc1 | 88.9 | –
78 | CC1(OC(=O)C2CCCC2)C(=O)C=C2C=C(c3ccsc3)OC=C2C1=O (configuration not stated) | 107 | –
79 | CC1(CCl)N([O-])C2=C(CCCC2)[N+]1=O (configuration not stated) | 99.6 | –
80 | O=C(NN=C1CCCCCC1)c1cccnc1 | 82.5 | –
81 | O=C(N/N=C/c1cccnc1)c1cc(O)c(O)c(O)c1 | 98.4 | –
82 | Cc1cc(C)n(CC(=O)NNC(=O)c2ccc(NC(=O)CC#N)cc2)n1 | 111 | –
83 | CN(C)c1ccc(N/C=C/C(=O)c2ccco2)cc1 | 82.4 | –
84 | Nc1cc(N)nc(SCc2cc([N+](=O)[O-])cc3c2OCOC3)n1 | 102 | –
85 | Cc1ccc(N/N=C/c2c(C)c(C#N)c(=O)n(C)c2O)cc1C | 109 | –
86 | O=S(=O)(c1ccc(NC(=S)N/N=C/c2ccc(O)c(O)c2)cc1)N1CCOCC1 | 87.7 | –
87 | Cn1ccnc1Sc1ccc(/C=N/NC(=O)c2ccccc2O)cc1[N+](=O)[O-] | 109 | –
88 | O=C1C(=Cc2ccco2)CCCC1=Cc1ccco1 | 82.8 | –

Row | SMILES | viability [%] | outcome
89 | O=C(COC(=O)COc1ccc(Cl)cc1Cl)NC1CCCCCC1 | 98.7 | –
90 | CN1CCN(C(=O)/C(=C/c2ccc(F)cc2)NC(=O)c2ccccc2)CC1 | 91.1 | –
91 | O=C(Cc1c(F)cccc1Cl)NNC(=O)c1ccccc1Cl | 95.7 | –
92 | COc1ccc2nc(-c3ccccc3)cc(C(=O)OCC(=O)N3CC(C)OC(C)C3)c2c1 (configuration not stated) | 86.4 | –
93 | O=C(c1coc(=O)c(Br)c1)N1CCCc2ccccc21 | 91.1 | –
94 | CCCCN(C(=O)c1ccccc1OCc1ccc(F)cc1)c1c(N)n(CC(C)C)c(=O)[nH]c1=O | 84.6 | –
95 | COc1ccc(S(N)(=O)=O)cc1C(=O)OCC(=O)NC(C)(C#N)C1CC1 (configuration not stated) | 106 | –
96 | CCc1ccc(N2C(=O)Cc3c2nc(N)c(C#N)c3N)cc1 | 89.4 | –
97 | COC(=O)c1ccccc1NC(=O)c1noc2c1CCC2 | 92.8 | –
98 | O=C(CN1CCN(S(=O)(=O)c2ccc(F)cc2)CC1)c1ccc(O)c(O)c1 | 111 | –
99 | CC(C)(C)c1ccc(S(=O)(=O)N2CCCCC2)cc1 | 82.3 | –
100 | O=C(CCS(=O)(=O)c1ccc(Br)cc1)N1CCN(c2ccc(F)cc2)CC1 | 90.7 | –
101 | CC(=O)Nc1ccc(NC(=O)C(C)OC(=O)CC23CC4CC(CC(Br)(C4)C2)C3)cc1 (configuration not stated) | 94.2 | –
102 | CC(=O)OC1OCCOC1NC(=S)Nc1ccc(C)cc1 (configuration not stated) | 85.9 | –
103 | CC(C)(C)NCCCCOc1ccc(F)cc1 | 103 | –
104 | COC/C=C/C1=CC2=CC(=O)C(C)(OC(=O)c3ccco3)C(=O)C2=CO1 (configuration not stated) | 83.5 | –
105 | O=C(c1cc2ccccc2o1)N1CC=C(c2ccccc2)CC1 | 81.2 | –
106 | O=c1c(N=Nc2ccc(O)cc2)c(-c2ccccc2)[nH]n1-c1ccc([N+](=O)[O-])cc1 | 86 | –
107 | COc1ccc2nc(NNC(=O)c3cc(=O)c4ccccc4o3)sc2c1 | 87 | –
